Structures are written as SMILES. Results filed as inconclusive are left out. Active and inactive are the calls of the source. Calls come from the whole dose curve; as a rule, active = well fitted curve in the direction sought with a large enough effect in the repeat runs; inconclusive = weak or mixed curves; inactive = no such curve, though single readings can be large; an effect the other way counts as inactive or inconclusive.

The nature of assay [1]: qHTS assay to identify small molecule antagonists of the glucocorticoid receptor (GR) signaling pathway - cell viability counter screen (AID 720693). Note: nearly all actives have a fitted effect of over 55% in size.
Assay [2] can be described thus: qHTS assay for identifying genotoxic compounds that show differential cytotoxicity against isogenic chicken DT40 cell lines with known DNA damage response pathways - wild type cell line (AID 743012). Note: nearly all actives have a fitted effect of over 60% in size. Note: potency is the fitted concentration of half-maximal effect. Summed up: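 First, wild type DT40 cells were plated at 300 per well and equilibrated about 0.5 h at 37 C/5% CO2. Next, compounds in DMSO were added and exposure lasted 40 h. Finally, CellTiter-Glo was added for 30 min at room temperature and luminescence recorded.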

Assay [3] can be described thus: qHTS assay for identifying genotoxic compounds that show differential cytotoxicity against isogenic chicken DT40 cell lines with known DNA damage response pathways - Rev3 mutant cell line (AID 743014). Note: nearly all actives have a fitted effect of over 55% in size. Note: potency is the fitted concentration of half-maximal effect. A general note: Quantitative high-throughput screening tests each substance at several concentrations.
A short description of assay [4]: qHTS assay for identifying genotoxic compounds that show differential cytotoxicity against isogenic chicken DT40 cell lines with known DNA damage response pathways - Rad54/Ku70 mutant cell line (AID 743015). Note: nearly all actives have a fitted effect of over 60% in size. Note: potency is the fitted concentration of half-maximal effect.
Assay [5] can be described thus: qHTS assay to identify small molecule antagonists of the androgen receptor (AR) signaling pathway - cell viability counter screen (AID 743033; note: nearly all actives have a fitted effect of over 45% in size).
A short description of assay [6]: qHTS assay to identify small molecule antagonists of the androgen receptor (AR) signaling pathway using the MDA cell line - cell viability counter screen (AID 743041; note: nearly all actives have a fitted effect of over 45% in size; note: potency is the fitted concentration of half-maximal effect). Summed up: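 R1881-driven MDA-kb2 AR-luc cells, 3,000/well, were dosed with library compounds for 16 h; cell health came from CellTiter-Fluor fluorescence in the reporter wells.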

For the compound `CN[C@@H]1CCc2[nH]c3ccc(C(N)=O)cc3c2C1`, the Potency entry in assay [1], in assay [2], in assay [3], in assay [4], in assay [5] and in assay [6] was “inactive” in each case.
For `CCC(C)(C)OC(=O)N[C@@H](Cc1c[nH]c2ccccc12)C(=O)N[C@@H](CCSC)C(=O)N[C@@H](CC(=O)O)C(=O)N[C@@H](Cc1ccccc1)C(N)=O`, the Potency entry in assay [1], in assay [2], in assay [3], in assay [4], in assay [5] and in assay [6] was “inactive” in each case.
`CC(=O)N[C@@H]1C(O[C@H]2O[C@H](C(=O)O)C(O)[C@H](O)[C@H]2O)[C@H](O)[C@@H](CO)O[C@H]1O[C@@H]1C(C(=O)O)O[C@@H](O[C@H]2[C@H](O)[C@@H](CO)OC(O)[C@@H]2NC(C)=O)[C@H](O)[C@H]1O` (stereo partly specified): the Potency result in assay [1], in assay [2], in assay [3], in assay [4], in assay [5] and in assay [6] was “inactive” each time.
As to `COc1ccccc1N1CCN(CCCC(=O)c2ccc(F)cc2)CC1`, the Potency result in assay [1], in assay [5] and in assay [6] was “inactive” in each case. In addition, the values for the Potency in assay [2], in assay [3] and in assay [4] were 13.3 µM (active), 11.9 µM (active) and 26.6 µM (active), respectively.
`Cc1cc(C(=O)NNCc2ccccc2)no1`: the Potency result in assay [1], in assay [2], in assay [3], in assay [4], in assay [5] and in assay [6] was “inactive” each time.
As for `O=P(O)(O)C(O)(Cc1cnc2ccccn12)P(=O)(O)O`, the Potency entry in assay [1], in assay [2], in assay [3], in assay [4], in assay [5] and in assay [6] was “inactive” in each case.
As to `CCSc1ccc2c(c1)N(CCCN1CCN(C)CC1)c1ccccc1S2`, the Potency entry in assay [1], in assay [5] and in assay [6] was “inactive” throughout. The values for the Potency in assay [2], in assay [3] and in assay [4] were 11.4 µM (active), 14.3 µM (active) and 11.4 µM (active), respectively.
As to `CCOC(=O)[C@H](CCc1ccccc1)N[C@@H](C)C(=O)N1CC2(C[C@H]1C(=O)O)SCCS2`, the Potency entry in assay [1], in assay [2], in assay [3], in assay [4], in assay [5] and in assay [6] was “inactive” each time.
Consider `Nc1ncnc(Nc2ccc(Cl)cc2)n1`, for which the Potency result in assay [1], in assay [2], in assay [3], in assay [4], in assay [5] and in assay [6] was “inactive” throughout.
On to `O=S(O)CNc1ccc(S(=O)(=O)c2ccc(NCS(=O)O)cc2)cc1`, for which the Potency entry in assay [1], in assay [2], in assay [3], in assay [4], in assay [5] and in assay [6] was “inactive” throughout.
Regarding `CCCN(CC)C(CC)C(=O)Nc1c(C)cccc1C` (stereo unspecified), the Potency result in assay [1], in assay [2], in assay [3], in assay [4], in assay [5] and in assay [6] was “inactive” throughout.
Consider `CCCC(CCC)C(N)=O`, for which the Potency entry in assay [1], in assay [2], in assay [3], in assay [4], in assay [5] and in assay [6] was “inactive” in each case.
As to `CCC(=O)O[C@]1(C(=O)CCl)[C@@H](C)C[C@H]2[C@@H]3C[C@H](F)C4=CC(=O)C=C[C@]4(C)[C@@]3(F)[C@@H](O)C[C@@]21C`, the Potency entry in assay [1], in assay [5] and in assay [6] was “inactive” in each case. The Potency in assay [2] is 11.9 µM (active); in assay [3], 7.5 µM (active); in assay [4], 23.7 µM (active).
Regarding `C=C[C@]1(C)C[C@@H](OC(=O)CSCCN(CC)CC)[C@]2(C)[C@H](C)CC[C@]3(CCC(=O)[C@H]32)[C@@H](C)[C@@H]1O`, the Potency entry in assay [1], in assay [5] and in assay [6] was “inactive” each time. The Potency in assay [2] was 5.31 µM (active); in assay [3], 5.96 µM (active); in assay [4], 6.68 µM (active).
As for `CC(C)(C)NCC(O)c1ccc(O)c(CO)n1` (stereo unspecified), the Potency entry in assay [1], in assay [2], in assay [3], in assay [4], in assay [5] and in assay [6] was “inactive” each time.
For the compound `C=CC1=C(C)C2=CC3=NC(=C(CC(=O)[O-])C4=NC(=C(C)C4=C([O-])[O-])C=c4[n-]c(c(C)c4CC)=CC1=N2)C(CCC(=O)[O-])C3C.[Cu+2].[Na+].[Na+].[Na+]` (stereo unspecified), the Potency entry in assay [1] and in assay [5] was “inactive” throughout. The Potency was 29.8 µM (active) in assay [2], 23.7 µM (active) in assay [3], 29.8 µM (active) in assay [4] and 22.1 µM (active) in assay [6].
Regarding `Cn1cc(NC(=O)c2cc(NC(=O)c3cc(NC=O)cn3C)cn2C)cc1C(=O)NCCC(=N)N`, the Potency result in assay [1], in assay [2], in assay [3], in assay [4], in assay [5] and in assay [6] was “inactive” in each case.
As to `CC1(C)S[C@@H]2[C@H](NC(=O)Cc3ccccc3)C(=O)N2[C@H]1C(=O)O`, the Potency entry in assay [1], in assay [2], in assay [3], in assay [4], in assay [5] and in assay [6] was “inactive” in each case.
Regarding `CCOC(=O)Cc1cccc(-c2cc(CCCCCCc3ccc(O[C@H]4O[C@H](COC(C)=O)[C@@H](OC(C)=O)[C@H](OC(C)=O)[C@@H]4OC(C)=O)c(-c4cccc(CC(=O)OCC)c4)c3)ccc2O[C@H]2O[C@H](COC(C)=O)[C@@H](OC(C)=O)[C@H](OC(C)=O)[C@@H]2OC(C)=O)c1`, the Potency result in assay [1], in assay [2], in assay [3], in assay [4], in assay [5] and in assay [6] was “inactive” each time.
Regarding `OC1OC[C@@H](O)[C@H](O)[C@@H]1O` (stereo partly specified), the Potency entry in assay [1], in assay [2], in assay [3], in assay [4], in assay [5] and in assay [6] was “inactive” throughout.
As to `CN[C@@H]1[C@@H](O)[C@@H](O[C@@H]2[C@@H](O)[C@H](O[C@H]3O[C@H](CN)[C@@H](O)[C@H](O)[C@H]3O)[C@@H](N)C[C@H]2NC(=O)C(O)CN)OC[C@]1(C)O` (stereo partly specified), the Potency result in assay [1], in assay [2], in assay [3], in assay [4], in assay [5] and in assay [6] was “inactive” in each case.
